The full list was thinned out, with hits kept by preference.
IDE exosite FP – exo-site inhibitors of human IDE, primary screen, biochemical, fluorescence anisotropy, probe displacement; z-score at 20 µM; purified IDE, FL-6b probe fluorescence polarization; active compounds read low; 17,000 compounds, 6.3% hits; Insulin-degrading enzyme (Homo sapiens), P14735;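 active means z-score of -3 or lower, meaning strong loss of probe binding signal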;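 further: His-tagged human IDE residues 42-1019 made in E. coli with 30 nM FL-6b probe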
* = called active by the depositor.

SMILES | IDE exosite FP
COc1ccc(C#Cc2ccc([C@@H]3[C@@H](CO)N4CCCCN(C(=O)Cc5cccnc5)C[C@H]34)cc2)cc1 | -1.2
O=C(Cc1ccccc1)N1CCCCN2[C@@H](CO)[C@H](c3ccc(C#CC4(O)CCCC4)cc3)[C@@H]2C1 | 3.4
O=C(Cc1cccnc1)N1CCCCN2[C@H](CO)[C@H](c3ccc(/C=C/c4ccccc4)cc3)[C@H]2C1 | -11*
O=C(Cc1ccccn1)N1CCCCN2[C@H](C1)[C@H](c1ccc(-c3ccccc3)cc1)[C@@H]2CO | -2.4
O=C(Cc1cccnc1)N1CCCCN2[C@H](CO)[C@@H](c3ccc(C#CC4CCCC4)cc3)[C@@H]2C1 | 3.2
O=C(Cc1ccccn1)N1CCCCN2[C@H](C1)[C@@H](c1ccc(-c3ccccc3F)cc1)[C@@H]2CO | -4.5*
COCC#Cc1ccc([C@@H]2[C@@H](CO)N3CCCCN(C(=O)Cc4ccccn4)C[C@@H]23)cc1 | -0.26
C/C=C/c1ccc([C@H]2[C@@H](CO)N3CCCCN(C(=O)Cc4ccncc4)C[C@H]23)cc1 | 0.65
O=C(Cc1ccccn1)N1CCCCN2[C@H](CO)[C@H](c3ccc(C#Cc4ccccc4)cc3)[C@H]2C1 | -9.5*
O=C(Cc1cccnc1)N1CCCCN2[C@H](CO)[C@@H](c3ccc(/C=C/c4ccccc4)cc3)[C@H]2C1 | -9.4*
O=C(Cc1ccccn1)N1CCCCN2[C@@H](CO)[C@@H](c3ccc(Br)cc3)[C@@H]2C1 | 3.2
c1cncc(-c2ccc(C3[C@H]4CNC[C@@H]3N4CC3CC3)cc2)c1 (stereo not given in full) | -0.89
O=C(Cc1ccccn1)N1CCCCN2[C@H](CO)[C@@H](c3ccc(C#Cc4ccccc4)cc3)[C@@H]2C1 | -4.9*
O=C(Cc1ccccn1)N1CCCCN2[C@@H](CO)[C@H](c3ccc(C#Cc4ccccc4)cc3)[C@@H]2C1 | -7.3*
O=C(Cc1ccncc1)N1CCCCN2[C@H](C1)[C@@H](c1ccc(C#CC3(O)CCCC3)cc1)[C@@H]2CO | 1.1
C/C=C/c1ccc(C2[C@@H]3CN(C(=O)CN(C)C)C[C@H]2N3)cc1 (stereo not given in full) | 0.55
Cc1ccccc1-c1ccc([C@H]2[C@H]3CN(C(=O)Cc4ccccn4)CCCCN3[C@H]2CO)cc1 | -0.98
O=C1CNC[C@H]2[C@H](c3ccc(Br)cc3)[C@H](CO)N12 | 0.17
CCCC#Cc1ccc([C@@H]2[C@H]3CN(C(=O)Cc4ccccn4)CCCCN3[C@H]2CO)cc1 | -1.7
C/C=C/c1ccc([C@@H]2[C@@H](CO)N3CCCCN(C(=O)Cc4cccnc4)C[C@@H]23)cc1 | 0.079
COc1cccc(-c2ccc([C@@H]3[C@@H](CO)N4CCCCN(C(=O)Cc5ccncc5)C[C@@H]34)cc2)c1 | -2.3
O=C(Cc1ccccn1)N1CCCCN2[C@H](CO)[C@@H](c3ccc(C#Cc4ccccc4)cc3)[C@H]2C1 | -0.97
C/C=C/c1ccc([C@@H]2[C@H](CO)N3CCCCN(C(=O)Cc4cccnc4)C[C@@H]23)cc1 | -0.6
N#Cc1cccc(-c2ccc([C@H]3[C@H]4CN(C(=O)Cc5cccnc5)CCCCN4[C@H]3CO)cc2)c1 | -0.13
Cc1ccccc1-c1ccc([C@H]2[C@@H](CO)N3CCCCN(C(=O)Cc4ccccn4)C[C@@H]23)cc1 | -5.7*
SMILES | IDE exosite FP
O=C(Cc1ccccn1)N1CCCCN2[C@H](CO)[C@@H](c3ccc(-c4ccccc4)cc3)[C@H]2C1 | -0.097
O=C(Cc1ccccc1)N1CCCCN2[C@H](C1)[C@@H](c1ccc(C#CC3(O)CCCC3)cc1)[C@@H]2CO | 0.95
O=C(Cc1ccccc1)N1CCCCN2[C@H](CO)[C@@H](c3ccc(C#Cc4ccccc4)cc3)[C@@H]2C1 | -1.3
CN1c2ccc(Br)cc2[C@@H]2NCC[C@@H]2[C@@H]1CO | 1.7
COc1ccc(C#Cc2ccc([C@@H]3[C@H](CO)N4CCCCN(C(=O)Cc5cccnc5)C[C@@H]34)cc2)cc1 | 4.6
COc1cccc(-c2ccc([C@H]3[C@@H](CO)N4CCCCN(C(=O)Cc5ccncc5)C[C@H]34)cc2)c1 | -2.5
COc1cccc(-c2ccc([C@H]3[C@@H](CO)N4CCCCN(C(=O)Cc5ccncc5)C[C@@H]34)cc2)c1 | 1.1
C[C@H]1CN([C@@H](C)CO)C(=O)CCCn2nncc2CO[C@@H]1CN(C)C(=O)Oc1cccc2ccccc12 | -1.6
COc1cccc(-c2ccc([C@@H]3[C@H](CO)N4CCCCN(C(=O)Cc5ccncc5)C[C@@H]34)cc2)c1 | -3.9*
Cc1ccccc1-c1ccc([C@@H]2[C@H]3CN(C(=O)Cc4ccccn4)CCCCN3[C@H]2CO)cc1 | -10*
O=C(Cc1ccccc1)N1CCCCN2[C@H](CO)[C@H](c3ccc(-c4ccccc4)cc3)[C@@H]2C1 | 1.5
COc1ccc(-c2ccc([C@@H]3[C@@H](CO)N4CCCCN(C(=O)Cc5ccncc5)C[C@H]34)cc2)cc1 | -0.41
O=C(Cc1ccccn1)N1CCCCN2[C@H](CO)[C@@H](c3ccc(-c4ccc(F)cc4)cc3)[C@H]2C1 | 4.4
O=C(Cc1ccncc1)N1CCCCN2[C@H](CO)[C@@H](c3ccc(C#Cc4ccccc4F)cc3)[C@H]2C1 | -2.5
O=C(Cc1cccnc1)N1CCCCN2[C@H](CO)[C@@H](c3ccc(/C=C/c4ccccc4)cc3)[C@@H]2C1 | -8.8*
O=C(Cc1cccnc1)N1CCCCN2[C@H](C1)[C@@H](c1ccc(C#CC3(O)CCCC3)cc1)[C@@H]2CO | 3.1
O=C(Cc1ccncc1)N1CCCCN2[C@@H](CO)[C@@H](c3ccc(-c4ccncc4)cc3)[C@@H]2C1 | 1.5
O=C(Cc1ccncc1)N1CCCCN2[C@@H](CO)[C@@H](c3ccc(C#Cc4ccccc4F)cc3)[C@@H]2C1 | -5.4*
O=C(Cc1ccncc1)N1CCCCN2[C@H](CO)[C@H](c3ccc(C#Cc4ccccc4F)cc3)[C@H]2C1 | -4.2*
COc1ccc(-c2ccc([C@H]3[C@H](CO)N4CCCCN(C(=O)Cc5ccccc5)C[C@@H]34)cc2)cc1 | 0.59
CC(C)CC#Cc1ccc([C@@H]2[C@@H](CO)N3CCCCN(C(=O)Cc4ccccn4)C[C@@H]23)cc1 | 5.1
O=C(Cc1ccccn1)N1CCCCN2[C@@H](CO)[C@H](c3ccc(-c4ccccc4)cc3)[C@@H]2C1 | 1.9
COc1ccc(-c2ccc([C@H]3[C@@H](CO)N4CCCCN(C(=O)Cc5ccccc5)C[C@@H]34)cc2)cc1 | 0.58
O=C(Cc1ccccn1)N1CCCCN2[C@H](CO)[C@H](c3ccc(-c4ccccc4)cc3)[C@@H]2C1 | -0.96
COc1ccc(-c2ccc([C@@H]3[C@H](CO)N4CCCCN(C(=O)Cc5ccccc5)C[C@@H]34)cc2)cc1 | -3.1*
SMILES | IDE exosite FP
COc1ccc(C#Cc2ccc([C@@H]3[C@H](CO)N4CCCCN(C(=O)Cc5ccncc5)C[C@@H]34)cc2)cc1 | 3.8
O=C(Cc1ccccc1)N1CCCCN2[C@@H](CO)[C@@H](c3ccc(C#CC4(O)CCCC4)cc3)[C@@H]2C1 | 0.87
N#Cc1cccc(-c2ccc([C@@H]3[C@@H](CO)N4CCCCN(C(=O)Cc5ccccc5)C[C@H]34)cc2)c1 | 0.49
OC[C@@H]1[C@@H]2c3ccccc3NC[C@@H]2N1Cc1cccnc1 | 1.1
COC(=O)[C@@H]1[C@@H](CO)[C@@H]2Cn3c(ccc(-c4ccc(F)cc4)c3=O)[C@H]1N2C(=O)c1ccccc1F | -0.72
O=C(Cc1ccccc1)N1CCCCN2[C@H](CO)[C@@H](c3ccc(C#Cc4ccccc4)cc3)[C@H]2C1 | 0.71

Source: PubChem BioAssay (Broad Institute)
